# An excerpt weighted towards active compounds, which were near 8.7% of everything screened.
# JMJD2A Tudor inh – qHTS Assay for Inhibitors of JMJD2A-Tudor Domain; actives 4.4% (n = 390,000); Lysine-specific demethylase 4A (Homo sapiens), O75164; AlphaScreen JMJD2A-Tudor / H3K4me3 peptide binding; Potency, µM (top dose mostly 114 µM), usual class: inhibitors; also: nearly all actives have a fitted effect of over 50% in size
# HP1b binding inh – HTS for Inhibitors of HP1-beta Chromodomain Interactions with Methylated Histone Tails | AlphaScreen HP1-beta / biotin-H3K9me3 peptide binding | Potency, µM (doses to about 114 µM), hits mostly inhibitors | actives 0.56% (n = 390,000) | Chromobox protein homolog 1 (Homo sapiens), P83916; also: nearly all actives have a fitted effect of over 70% in size
# Target sequence (P83916 whole entry, looked up): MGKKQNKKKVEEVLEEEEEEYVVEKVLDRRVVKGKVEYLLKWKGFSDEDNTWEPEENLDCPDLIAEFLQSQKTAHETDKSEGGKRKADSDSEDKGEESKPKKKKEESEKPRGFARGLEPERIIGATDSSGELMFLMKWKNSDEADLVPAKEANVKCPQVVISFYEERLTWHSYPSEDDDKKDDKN
#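 AlphaScreen: HP1-beta (50 nM) preformed 30 min with biotin-H3(1-18)K9me3 peptide (50 nM) in PBS pH 7.4, 0.01% Tween-20. Compound added for 30 min at RT, then streptavidin donor/nickel chelate acceptor beads (10 ug/mL) for 30 min.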
# BAZ2B block – qHTS Assay for Inhibitors of BAZ2B; Bromodomain adjacent to zinc finger domain protein 2B (Homo sapiens), Q9UIF8; AlphaScreen BAZ2B-H3K14Ac peptide displacement; Potency, µM (titrated, usually from 114 µM), actives largely listed as inhibitors; actives 4.4% (n = 360,000); AID 504333, 2011; also: nearly all actives have a fitted effect of over 60% in size
#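 AlphaScreen luminescence quantifies BAZ2B engagement of H3K14Ac peptide; the protein and biotinylated peptide are both at 50 nM final, buffer PBS pH 7.4 with 0.01% Tween-20, all steps at room temperature.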
# Sfp PPTase inh – qHTS Assay for Inhibitors of Bacillus subtilis Sfp phosphopantetheinyl transferase (PPTase); 4'-phosphopantetheinyl transferase ffp (Bacillus subtilis), Q9F4F7; Biochemical Sfp PPTase activity, qHTS; Potency, µM, hits mostly inhibitors; actives 3.5% (n = 310,000); AID 1490, 2009;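 also: the enzyme is Sfp with the accession as filed and its product quenches rhodamine fluorescence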
#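 Buffer: 50 mM Hepes-Na pH 7.6, 10 mM MgCl2, 0.01% Nonidet P-40, 0.01% BSA. Enzyme 15 nM, pre-exposed to compound 15 min; substrates then added and fluorescence change tracked over 30 min.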
# 12-LOX inh – Primary qHTS assay for inhibitors of human arachidonate 12S-lipoxygenase (ALOX12): Round 2; purified 12hLO, xylenol orange hydroperoxide absorbance; Potency, µM (series often up to 108 µM), most hits filed as inhibitors; actives 1.1% (n = 580,000)
#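 Hydroperoxide product was detected by ferrous iron/xylenol orange as the 573 to 405 nm absorbance ratio. Arachidonic acid at 40 uM (final) was turned over for 30 min at room temperature by 150 nM human 12hLO, pH 7.0 Hepes buffer, after 15 min compound preincubation.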
# G9a inh – qHTS Assay for Inhibitors of Histone Lysine Methyltransferase G9a. actives 8.8% (n = 350,000). Histone-lysine N-methyltransferase EHMT2 (Homo sapiens), Q96KQ7. G9a H3K9 monomethylation, AlphaScreen, 2 h. Potency, µM (top dose mostly 102 µM), hits mostly inhibitors; also: nearly all actives have a fitted effect of over 75% in size
# Target sequence (Q96KQ7 913-1193 limits assumed): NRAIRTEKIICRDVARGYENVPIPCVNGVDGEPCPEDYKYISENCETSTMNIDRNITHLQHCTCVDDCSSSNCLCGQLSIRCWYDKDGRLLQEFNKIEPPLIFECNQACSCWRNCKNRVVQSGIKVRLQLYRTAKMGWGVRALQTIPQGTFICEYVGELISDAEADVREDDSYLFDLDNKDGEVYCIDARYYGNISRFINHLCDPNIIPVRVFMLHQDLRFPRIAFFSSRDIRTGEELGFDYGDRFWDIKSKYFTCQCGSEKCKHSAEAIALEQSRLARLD
#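 Step 1: enzyme (final 20 nM) with compound, 15 min RT. Step 2: substrate peptide 500 nM and SAM 20 uM, 2 h RT. Step 3: anti-H3K9me1 antibody and AlphaScreen beads, 10 min, then plate read.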
# Hits are given with their value; n = inactive; u = inconclusive; x = no result given; [ ] = another dose, or the depositor's remark. Calls follow the shape of the dose curve; as a rule, active = well fitted curve in the direction sought with a large enough effect; inconclusive = small, poorly fitted or top-dose-only effect, or another doubt; inactive = no such curve, though single readings can be large; an effect the other way counts as inactive or inconclusive.
SMILES,JMJD2A Tudor inh,HP1b binding inh,BAZ2B block,Sfp PPTase inh,12-LOX inh,G9a inh
FC(F)(F)c1cnc(Sc2ncc(C(F)(F)F)cc2Cl)c(Cl)c1,x,x,x,x,n,x
CCOC(=O)CCc1c(C)nc2c(-c3ccccc3)c(C)[nH]n2c1=O,n,n,n,x,n,u
O=C(CNC(=O)C1CCCCC1)Nc1cc(Cl)ccc1Cl,n,n,n,n,u,n
CC(NC(=O)CCl)c1ccc(Cl)c(Cl)c1 (stereo unspecified),n,n,n,n,n,n
CCOC(=O)COn1c(=O)c(-c2ccc(OC)c(OC)c2)[n+]([O-])c2ccccc21,x,x,n,u,u,22.4µM
Cc1cc(Cl)ccc1NC(=O)CSc1nnc(-c2ccncc2)n1Cc1ccco1,n,n,n,u,n,u
Oc1c(Br)cc(C2N=C(c3ccccc3)NO2)cc1Br (stereo unspecified),n[11.4 µM],n,n,n,28µM,n[0.501 µM]
CCOCCCNC(=O)c1ccc(C#N)cc1,x,x,x,x,n,x
COc1ccc(-c2csc(Cc3nnc(N4CCOCC4)n3-c3ccccc3)n2)cc1,n,n,n,n,n,50µM
O=C(O)c1ccc(/C=C/C(=O)c2ccco2)cc1,x,x,x,x,n,x
Cc1cc(C)nc(N/N=C/C=C/c2ccccc2)n1,n,n,n,n,n,50µM
CC(=O)OCC(=O)N1N=C(c2ccc3ccccc3c2)CC1c1ccccc1 (stereo unspecified),n,n,n,25µM,n,n
O=C(NCc1cccc(F)c1)c1nc(-c2cccc3[nH]ccc23)no1,x,x,x,x,n,x
O=C1NN(c2cccc(Br)c2)C(=O)/C1=C\c1ccccc1,n,n,n,79µM,5.6µM,20µM
CN1[C@@H](CCC(=O)N2CC[C@@H](O)C2)CNC(=O)[C@@H]2[C@H]1CCN2Cc1csnn1,x,x,x,x,n,x
Cc1ccc(S(=O)(=O)N2CCOCC2)cc1NC(=O)CN1CCN(c2ccc(O)cc2)CC1,25µM,u,u,40µM,u,u
Cn1c(SCC(=O)Nc2nncs2)nnc1C1CC1,56.2µM,n,50.1µM,n,n,x
Cc1nn2c(N)csc2nc1=O,x,x,u,50.1µM,x,79.4µM
COc1ccc(S(=O)(=O)Nc2ccc(F)cc2)cc1N(C)S(=O)(=O)c1ccc(Cl)cc1,n,n,n,n,n,n
CCc1[nH]c(=S)c(C#N)c(-c2ccccc2)c1C(=O)OC,u,n,n,n,u,16µM
N#C/C(=C/c1ccccc1OCc1ccccc1)c1ccccc1F,x,x,x,x,n,x
O=C1c2ccccc2C(=O)c2c1cccc2N1CCCC1,5.01µM,u,5.01µM,n,n,3.98µM
CCOC(=O)c1cc(S(=O)(=O)NCc2ccc(OC)cc2)[nH]n1,u,n,u,x,n,13µM
CCOC(=O)c1sc(NC(=O)c2cc(-c3ccccc3C)nc3ccccc23)c(C#N)c1C,n[11.4 µM],6.3µM,n,45µM,u,1.6µM
CN(C)CC(NS(=O)(=O)c1ccccc1F)c1ccccc1 (stereo unspecified),x,x,x,x,n,x
SMILES,JMJD2A Tudor inh,HP1b binding inh,BAZ2B block,Sfp PPTase inh,12-LOX inh,G9a inh
O=[N+]([O-])c1ccc(CSc2ccc(S(=O)(=O)N3CCOCC3)cn2)cc1,n,n,n,x,n,20µM
CCc1ccc(NS(=O)(=O)c2[nH]ncc2C(=O)OC)cc1,56µM,n,u,x,n,2.5µM
CCOc1ccccc1C1NC(=O)N(CC(=O)Nc2cccc(Cl)c2)C2=C1C(=O)OC2 (stereo unspecified),x,x,x,x,n,x
CCCCNC(=O)CN1CCN(c2ncc(NC(=O)c3ccc(Cl)cc3)cc2C(=O)O)CC1,79.4µM,n,50.1µM,x,35.5µM,u
COc1cc(NC(=O)COc2ccc3c(C)c(C)c(=O)oc3c2)cc(OC)c1,x,x,x,x,n,x
O=C(Cc1ccsc1)N1CCC(n2cc(-c3nc(C4CC4)no3)nn2)C1 (stereo unspecified),x,x,x,x,n,x
COC[C@@H]1CN(C(=O)CCc2ccccc2OC)C[C@H]1c1nc(C)no1,x,x,x,x,n,x
NC(=O)CC(NC(=O)c1cccc(Br)c1)c1ccc(NC2CCCCCCCCCCC2)c([N+](=O)[O-])c1 (stereo unspecified),n,n,n,n,n,70.8µM
O=C(Nc1cccc(CNCc2ccccn2)c1)c1cccc(F)c1,x,x,x,x,n,x
CC(C)C(c1nnnn1C(C)(C)C)N1CCOCC1 (stereo unspecified),40µM,n,n,n,n,40µM
CC(C)COc1ccc(S(=O)(=O)NNC(=O)c2cc3ccccc3o2)cc1,n,n,u,n,22.4µM,n
O=C(Nc1nc2c(F)cccc2s1)C1CC1,n,n,n,n,n,x
CCC(CO)Oc1cc(NCc2cccnc2)c2ncn(C(C)C)c2c1 (stereo unspecified),79µM,n,x,x,n,x
OC1(c2ccc(OC(F)F)cc2)CSC(=Nc2cccnc2)N1Cc1ccco1 (stereo unspecified),u,n,u,n,n,n
CC1(OC(=O)CCc2ccccc2)C(=O)C=C2C=C(c3ccc(C#N)cc3)OC=C2C1=O (stereo unspecified),x,x,x,n,x,x
CCCCCCn1c(SCC(=O)c2ccccc2)nc2c1c(=O)n(C)c(=O)n2C,x,x,x,x,n,x
CC/C=C(/C)C(=O)N1CCC(C(=O)O)CC1,x,x,x,x,n,x
Cc1onc(-c2ccccc2Cl)c1C(=O)Nc1nc2ccc(S(C)(=O)=O)cc2s1,n,n,n,n,n,n
Cn1cccc1C(=O)N1CCC(N2C(=O)C3(CCCC3)C2c2ccccc2)CC1 (stereo unspecified),x,x,x,x,n,x
COc1ccc(NC(=O)C(CC(=O)O)C(C)c2ccccc2)cc1 (stereo unspecified),14µM,n,n,n,n,n
CCCCn1c(N)c(N(CC)C(=O)CSCc2c(C)noc2C)c(=O)[nH]c1=O,n,n,n,n,n,44.7µM
COc1ccc(CNCc2ccc(C)cc2)c(OC)c1,3.16µM,u,56.2µM,n,u,35.5µM
O=C(CSc1nnc(-c2ccco2)n1Cc1ccco1)NCc1cccs1,n,n,n,n,n,n
O=C(NCc1cc(-c2ccccc2)n[nH]1)[C@H]1CCC[C@H](O)C1,x,x,x,x,n,x
Cc1nn(-c2ccccc2)c(C)c1CCC(=O)N1CCN(S(=O)(=O)c2ccccc2C#N)CC1,x,x,x,x,n,x
Nn1c(CSc2ccccn2)nc2ccccc2c1=O,n,n,n,n,n,40µM
COc1cc(CNCc2ccccn2)ccc1OCc1ccc(Cl)cc1Cl,u,n,u,u,u,n[12.7 µM]
O=C(O)c1ccccc1C(=O)NC[C@H]1Cn2c(-c3ccc(F)cc3)cnc2CO1,x,x,x,x,n,x
C=CCn1c(SCC(=O)O)nnc1-c1cccc(Cl)c1,n,n,n,n,n,n[12.7 µM]
CC(C)(C)NC(=O)CSc1nc(Cc2ccccc2)nc2ccccc12,n,n,n,n,n,n

# Source: PubChem BioAssay (National Center for Advancing Translational Sciences (NCATS))
